# Measurements reported in PubChem BioAssay AID2289 (National Center for Advancing Translational Sciences (NCATS), 2010).
# The whole screen tested about 340,000 compounds, of which about 3,300 (0.97%) were called active. Inconclusive results (about 9%) are left out. Calls follow the shape of the dose curve; as a rule, active = well fitted inhibition curve with a large enough effect; inconclusive = small, poorly fitted or top-dose-only effect, or effect the other way; inactive = flat fitted curve, though single readings scatter. The list shows a part of the results.
# Experiment: qHTS Assay for Modulators of miRNAs and/or Inhibitors of miR-21; also: nearly all actives have a fitted effect of over 55% in size
# Settings: HeLa miR-21-FLuc reporter, luciferase luminescence, 48 h; actives lower the signal
# Source text: MLSCN Grant: 1 R21 NS059478-01 Assay Provider: Qihong Huang, The Wistar Institute NCGC Assay Overview: MicroRNAs (miRNAs) are endogenously encoded small (~20-25 nucleotides), nonprotein-coding RNAs that are involved in post-transcriptional repression of target messenger RNAs (mRNAs) (Le and Hannon, 2004). Estimated to be involved in the regulation of 30% of all protein-coding mRNAs (Filipowicz et al., 2008), miRNAs play a significant role in many biological processes including cellular differentiation and tissue development (Ghildiyal and Zamore, 2009).
# NCGC Assay Protocol Summary: Reagents: HeLa cells stably expressing firefly luciferase (FLuc) under the control of a CMV promoter (upstream) and a miR-21 binding sequence directly downstream of the gene. These cells endogenously express miR-21. Control compounds used were compound C3 (provided by collaborator), N6-phenyladenosine (MP Biomedicals, 0215379625), and DMSO. Assay Summary: 6uL of HeLa miR-21-FLuc cells in assay buffer (DMEM, Invitrogen #21063-029; 10% FBS, HyClone #SH30071.03) were dispensed at 2000cells/well (3.3 x 10^5 cells/mL) into Greiner solid-white TC-treated 1536-well plates using a Multidrop Combi (Thermo Fisher Scientific). Plates were incubated for one hour at 37 degree Celsius, 95% humidity, 5% CO2. These assay plates were then treated with 23nL of compound or DMSO using a Kalypsys pin tool, which allows for delivery of a 24-point titration of each compound to the assay plate, with a final compound concentration ranging from approximately 40uM to 5pM. Assay plates were then incubated for 48 hours. After incubation, plates were allowed to come to RT for one hour prior to delivery of 3uL of 3X luciferase detection reagent. After a 15 minute incubation to allow for cell lysis, luciferase activity was measured using a ViewLux CCD imager (PerkinElmer), with an average exposure time of 2-12 seconds. Keywords: NIH Roadmap, MLPCN, MLSMR, qHTS, miR-21, microRNA, firefly luciferase, FLuc.
# Potency is read from the fitted curve at half-maximal effect.
row,SMILES,Potency
1,COc1ccc(/C=N/Nc2nncc3ccccc23)c(OC)c1,5.85 µM (active)
2,COc1ccc(OCC(=O)Nc2cc(-c3nc4ccccc4s3)ccc2C)cc1,4.65 µM (active)
3,CCc1cc(CNC(=O)CCc2nnc(CCCc3ccccc3)o2)on1,7.36 µM (active)
4,Cc1ccc(NC(=O)c2c(Cl)nc3ccccn23)cc1,2.93 µM (active)
5,COc1c2c(cc3oc(=O)ccc13)OC(C)(C)C=C2,18.5 µM (active)
6,Cn1c(C2=C(O)CN(Cc3ccccc3)C2=N)nc2ccccc21,14.7 µM (active)
7,Cc1ccc(O)c(-c2cc(-c3cccc(Br)c3)n[nH]2)c1,6.56 µM (active)
8,O=c1[nH]c2ccccc2nc1/C=C/c1ccccc1,2.33 µM (active)
9,COc1ccc(CC(=O)Nc2cc3oc4ccccc4c3cc2OC)cc1,14.7 µM (active)
10,COc1cc(/C=N/O)ccc1OCc1ccccc1Cl,2.93 µM (active)
11,Cc1cccc(NC(=O)C2Cc3ccccc3O/C2=N\O)c1 (stereo not given),14.7 µM (active)
12,Cc1nn(CC(=O)Nc2ccccc2C(F)(F)F)c(=O)c2cccn12,16.5 µM (active)
13,COc1ccc(Nc2oc(-c3ccccc3)nc2C#N)cc1,1.85 µM (active)
14,O=C(Cc1cccs1)N/N=C/C=C/c1ccccc1[N+](=O)[O-],6.56 µM (active)
15,COc1ccc(CCc2nnc(CCC(=O)NCc3cc(C(C)C)no3)o2)cc1,14.7 µM (active)
16,C/C(=N\Nc1ccc([N+](=O)[O-])cc1)c1ccco1,3.69 µM (active)
17,O=C(NCCCn1ccnc1)c1cc(-c2cccs2)on1,14.7 µM (active)
18,Cc1c(C(=O)N2CCc3ccccc32)oc2ccccc12,0.736 µM (active)
19,CCN1CCN(c2ccc(NC(=O)c3ccco3)cc2Cl)CC1,8.26 µM (active)
20,COCCNC(=O)c1ccc2c(Cl)c3c(nc2c1)CCC3,5.85 µM (active)
21,COc1ccc(C2=NN(c3ccc(C(=O)O)cc3)C(c3ccc(OC)c(OC)c3)C2)cc1 (stereo not given),18.5 µM (active)
22,O=C(Nc1cccc(O)c1)c1c(O)c2ccccc2[nH]c1=O,1.47 µM (active)

row,SMILES,Potency
1,Cc1ccc2nc3c(cc(S(=O)(=O)c4ccccc4)c(=N)n3Cc3ccco3)c(=O)n2c1,5.85 µM (active)
2,Cc1cccc2c1-c1sc(C(=O)Nc3ccccc3C(N)=O)cc1CO2,0.165 µM (active)
3,O=C(CCCc1ccccc1)Nc1cccc(C(=O)O)c1,0.464 µM (active)
4,CC(C)(C)c1ccc(NC(=O)c2ccc(=O)[nH]n2)cc1,0.826 µM (active)
5,Cc1cccc(OCC(=O)O/N=C(\N)c2ccccn2)c1C,6.56 µM (active)
6,COc1cccc(-n2nnc(-c3nc(-c4cccs4)no3)c2N)c1,1.04 µM (active)
7,O=C(COc1ccccc1F)Nc1ccc(-c2nc3ccccc3s2)cc1,1.47 µM (active)
8,COC(=O)c1c(C)[nH]c(C(=O)OCc2ccc(F)cc2)c1C,2.07 µM (active)
9,COc1ccc2oc(=N)c(C(=O)Nc3ccccc3Cl)cc2c1,0.414 µM (active)
10,O=C(Nc1cccc(F)c1)Nc1ccc2c(c1)CCC2,0.736 µM (active)
11,O=C(Nc1cc2c(cc1Cl)OCCCO2)c1ccc(F)cc1,3.69 µM (active)
12,CCOC(=O)Cc1ccc2sc(-c3ccccc3)nc2c1,1.17 µM (active)
13,Cc1ccc(SC[C@H](CC(C)C)N2CCN(C)CCC2=O)cc1,10.4 µM (active)
14,O=C(NC1CC(=O)c2sccc21)c1ccc(Cl)cc1Cl (stereo not given),13.1 µM (active)
15,O=C(c1ccc(-c2cccc(C(F)(F)F)c2)o1)N1CCOCC1,14.7 µM (active)
16,N/C(=N\OC(=O)c1ccco1)c1cccc(Br)c1,3.69 µM (active)
17,COC(=O)c1ccc(N2OC3(C)C=CC2CC3)cc1 (stereo not given),13.1 µM (active)
18,CCn1c(C)nc2cc(C(=O)NNC(=S)Nc3ccccc3Cl)ccc21,7.36 µM (active)
19,Cn1c(COc2ccc(F)cc2)nc2ccccc21,2.93 µM (active)
20,O=C(Nc1nc2c(F)cc(F)cc2s1)c1ccc2c(c1)OCCO2,0.0826 µM (active)
21,Cc1ccc2nc(-c3ccc(NS(=O)(=O)c4ccc(F)cc4)cc3)sc2c1,6.56 µM (active)
22,CNC(=O)c1ccc(NC(=O)/C=C/c2cccc(F)c2)cc1,10.4 µM (active)

row,SMILES,Potency
1,O=C(Nc1cc2c(cc1C(=O)O)OCCCO2)c1ccc(C(F)(F)F)cc1,7.36 µM (active)
2,Cc1ccc2c(c1)c1ncnc(N3CCOCC3)c1n2C,13.1 µM (active)
3,Cc1ccc(-c2nc3ccccc3s2)cc1NC(=S)NC(=O)c1cccc2ccccc12,4.65 µM (active)
4,COc1cc(/C=N/Nc2nc3ccccc3s2)ccc1O,2.93 µM (active)
5,CCOC(=O)C1(Cc2ccccc2)CCCN(C(=O)c2cnn(CC)c2)C1 (stereo not given),9.27 µM (active)
6,COc1ccc(NC(=O)c2cc(F)cc(F)c2)cc1Cl,9.27 µM (active)
7,COc1cc(N2Cc3ccccc3C2)ccc1C=O,5.21 µM (active)
8,C=CCN1N=C(/C=C/c2ccc(OC)cc2)CCC1=O,14.7 µM (active)
9,C/C(CC(=O)Nc1cc(C)cc(C)c1)=N\NC(=O)c1ccccn1,4.65 µM (active)
10,Cc1ccc(CNC(=O)c2ccc(NC(=O)c3nsc4ccccc34)cc2)cc1,1.65 µM (active)
11,COc1ccc2nc3oc(C(=O)N4CCCCC4)cc3cc2c1,1.04 µM (active)
12,O=C(N=C1c2ccccc2CN1c1ccc(F)c(Cl)c1)c1cccnc1Cl,6.56 µM (active)
13,O=C(CC(Nc1ccc(F)cc1)C(=O)OCC(=O)c1cccs1)c1ccccc1 (stereo not given),3.29 µM (active)
14,Cc1cc(C(=O)N/N=C/c2c(C)nn(-c3ccccc3)c2C)n[nH]1,14.7 µM (active)
15,Cc1cccc(C(=O)Nc2ccc3c(c2)ncn3C)c1,1.47 µM (active)
16,Clc1ccccc1OCCn1nnc2ccccc21,13.1 µM (active)
17,COc1ccccc1NC(=O)c1csc2c1CCC(C)C2 (stereo not given),5.85 µM (active)
18,Fc1cc(Br)ccc1COc1ccc(-c2nnco2)cc1,7.36 µM (active)
19,NS(=O)(=O)c1ccccc1NC(=O)c1c(O)c2ccccc2[nH]c1=O,0.736 µM (active)
20,O=C(/C=C/c1ccco1)Nc1ccc(N2CCCC2)cc1,1.65 µM (active)
21,C=CCOc1ccc2c(OC)c3ccoc3nc2c1OC,13.1 µM (active)
22,O=C(NNc1ncnc2ccccc12)c1cccc(Cl)c1,0.927 µM (active)

row,SMILES,Potency
1,Cc1ccc(C(=O)Nc2cc3c(cc2Cl)OCCCO3)cc1,1.31 µM (active)
2,CN(c1ccccc1)S(=O)(=O)c1nnc(NC(=O)c2cccs2)s1,0.117 µM (active)
3,COc1ccc(OC)c(N/C(C)=C/C(=O)c2ccccc2)c1,7.36 µM (active)
4,Nc1nccc(/C=C/c2ccc(Cl)cc2)n1,2.07 µM (active)
5,Cc1ccccc1OCC(O)Cn1nnc2ccccc21 (stereo not given),7.36 µM (active)
6,COCCNc1oc(/C=C/c2ccccc2)nc1C#N,2.07 µM (active)
7,COc1ccc(Nc2nc(N)nc(CSc3nnc(C)s3)n2)cc1,18.5 µM (active)
8,Cc1ccc(OCC(=O)Nc2ccccc2[N+](=O)[O-])c(Br)c1,1.31 µM (active)
9,COc1cc(/C=N/Nc2ccccc2C(F)(F)F)ccc1O,16.5 µM (active)
10,CNC(=O)c1ccc(-c2nc(-c3ccccc3)cs2)cc1,3.29 µM (active)
11,O=C(NC12CC3CC(CC(C3)C1)C2)c1ccc(-c2cccc(Cl)c2)o1,1.47 µM (active)
12,Cc1ccc2cc3cc(C(=O)N4CCCCCC4)oc3nc2c1,0.261 µM (active)
13,COc1cc(/C=N/O)ccc1OCc1ccc(Cl)cc1,0.369 µM (active)
14,O=[N+]([O-])c1cccc(-c2ccc(SCc3ccccn3)nn2)c1,6.56 µM (active)
15,Cc1cccc(Nc2n[nH]c(C)c2[N+](=O)[O-])c1,0.736 µM (active)
16,O=C(CSc1nnc(-c2ccccc2Cl)o1)N1CCOCC1,3.69 µM (active)
17,O=C(Nc1ccc(-c2nc3ncccc3o2)cc1)c1ccco1,1.85 µM (active)
18,COc1ccccc1/C=C/C(=O)N1CCC(c2ccccc2)C1 (stereo not given),2.93 µM (active)
19,Cc1ccc(-c2cc(NC(=O)c3ccccc3Cl)on2)cc1,2.61 µM (active)
20,O=c1c2cc(-c3ccccc3)sc2nc2n1N=C(c1cccs1)CS2,0.414 µM (active)
21,C=CCn1c(C)nc2c(sc3nc4c(cc32)COC(C)(C)C4)c1=O,0.656 µM (active)
22,O=C(COc1ccccc1Cl)Nc1ccccc1C(=O)N1CCCCC1,6.56 µM (active)

row,SMILES,Potency
1,COc1ccc(-c2cc3ccc(OCC(C)=O)cc3oc2=O)cc1OC,3.69 µM (active)
2,C(#Cc1ccccc1)Cn1nnc2ccccc21,13.1 µM (active)
3,CCCOc1ccc(/C=N/Nc2ccc(C(=O)O)cc2)c(OCCC)c1,16.5 µM (active)
4,CCC(C)NC(=O)Cn1c(COc2ccc(Cl)cc2Cl)nc2ccccc21 (stereo not given),8.26 µM (active)
5,COc1ccc(/C(C)=N/Nc2cccc(C(=O)O)c2)cc1OC,10.4 µM (active)
6,Clc1ccc2nc(CSCc3ccccc3)cn2c1,2.93 µM (active)
7,COc1ccc(-c2cc(=Nc3c(C)n(C)n(-c4ccccc4)c3=O)c3ccccc3o2)cc1,4.14 µM (active)
8,NNCCc1ccccc1,14.7 µM (active)
9,CCc1nc(NC(C)(C)C)c2cnn(-c3ccccc3)c2n1,7.36 µM (active)
10,O=C(COc1ccccc1[N+](=O)[O-])Nc1ccc(Br)cc1,3.29 µM (active)
11,COc1cc(CNc2ccc(NC(C)=O)cc2)ccc1OCc1ccccc1C,7.36 µM (active)
12,Cc1ccc2c(c1)sc1nc(=O)n(-c3ccccc3)c(=O)n12,0.131 µM (active)
13,CCOC(=O)/C=C/c1cnn(-c2ccccc2)c1,2.33 µM (active)
14,CCOC(=O)c1csc(-c2sccc2Br)n1,0.521 µM (active)
15,C/C(=N\NC(=O)COc1ccccc1F)c1cc2ccccc2o1,8.26 µM (active)
16,O=C1c2ccccc2-c2nc3ccccc3cc21,1.47 µM (active)
17,CCN(CC)C(=O)c1cc(-c2ccccc2OC)on1,13.1 µM (active)
18,COc1cc2c(cc1NC(=O)c1ccccc1F)CCCC2,7.36 µM (active)
19,O=C(CSc1ccccc1)NC1CCCCCC1,14.7 µM (active)
20,O=C(NC(=S)Nc1ccc(Br)cn1)c1cccs1,0.521 µM (active)
21,Cc1cccnc1Nc1nc(-c2ccc(O)c(O)c2)cs1,4.65 µM (active)
22,Cc1nnc2n(c1=O)N=C(c1ccc(Cl)cc1)CS2,1.65 µM (active)
